Experimental data as given in the supplement of paper PMC3545927.
The other results are listed elsewhere or left out. The true hit rate is not given.

Target: furin, P09958
Assay: furin cleavage Z-score vs untreated control; higher = more cleavage, active = 3.5 or more, inactive = 1 or less, 8 variable residues between constant flanks
Protocol: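 Multiplexed peptide-cDNA fusion cleavage assay. 8-mer variable peptides flanked by constant Cys-Ala (N-term) and Ala-Gly-Asn-Ala-Ser-Ala-Ser-Ala (C-term) and conjugated to a cDNA oligonucleotide were bead-immobilised via the N-terminus. They were treated with purified furin at a 1:10 enzyme:substrate ratio in 50 mM HEPES pH 7.5, 1 mM CaCl2, 100 mM NaCl for 7.5, 15 or 30 min. Released cDNA was counted by next-generation sequencing, and log counts versus no-furin controls were lowess-adjusted and converted to robust Z-scores.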

furin, P09958, sequence (P09958 whole entry): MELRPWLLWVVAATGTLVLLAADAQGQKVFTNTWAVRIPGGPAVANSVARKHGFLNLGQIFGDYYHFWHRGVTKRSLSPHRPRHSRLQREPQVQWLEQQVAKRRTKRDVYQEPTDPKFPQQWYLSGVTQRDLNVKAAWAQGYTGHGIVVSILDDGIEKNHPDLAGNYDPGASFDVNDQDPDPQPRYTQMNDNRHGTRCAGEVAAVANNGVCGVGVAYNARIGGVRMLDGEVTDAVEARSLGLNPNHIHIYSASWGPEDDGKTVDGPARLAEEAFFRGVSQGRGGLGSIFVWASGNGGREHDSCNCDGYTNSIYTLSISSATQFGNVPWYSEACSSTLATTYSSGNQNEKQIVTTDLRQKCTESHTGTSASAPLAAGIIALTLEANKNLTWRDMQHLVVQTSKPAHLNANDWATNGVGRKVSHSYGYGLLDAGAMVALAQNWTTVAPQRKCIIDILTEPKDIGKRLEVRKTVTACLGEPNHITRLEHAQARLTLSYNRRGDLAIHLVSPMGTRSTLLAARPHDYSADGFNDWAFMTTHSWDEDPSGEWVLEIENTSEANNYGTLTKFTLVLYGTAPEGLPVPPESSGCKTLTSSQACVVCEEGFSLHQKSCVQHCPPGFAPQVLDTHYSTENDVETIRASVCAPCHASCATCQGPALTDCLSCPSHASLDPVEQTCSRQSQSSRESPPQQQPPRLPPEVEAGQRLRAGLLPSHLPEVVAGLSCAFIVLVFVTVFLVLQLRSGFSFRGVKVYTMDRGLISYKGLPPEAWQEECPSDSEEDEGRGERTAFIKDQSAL

Row | Sequence | furin cleavage Z-score (7.5 min) | furin cleavage Z-score (15 min) | furin cleavage Z-score (30 min)
1 | CATTKCSGSWAGNASASA [HC1874] | -0.691 (inactive) | -0.337 (inactive) | -0.205 (inactive)
2 | CASKSRSSRSAGNASASA [FS-501] | 8.19 (active) | 9.38 (active) | 7.93 (active)
3 | CANKSRSSRSAGNASASA [FS-180] | 8.13 (active) | 8.25 (active) | 6.67 (active)
4 | CATLSRSSRSAGNASASA [FS-1292] | 6.97 (active) | 8.07 (active) | 7.37 (active)
5 | CANKSRESRPAGNASASA [FS-1469] | -0.557 (inactive) | -0.538 (inactive) | -0.178 (inactive)
6 | CASGSRSSRSAGNASASA [FS-1409] | 0.457 (inactive) | 1.76 | 2.85
7 | CAPRTCRNMWAGNASASA [HC1185] | -0.106 (inactive) | 1.74 | 0.874 (inactive)
8 | CAMEEDSQHLAGNASASA [HC12] | 1.39 | -0.675 (inactive) | -1.53 (inactive)
9 | CADLLVGSATAGNASASA [HC292] | -0.794 (inactive) | -0.376 (inactive) | -2.04 (inactive)
10 | CAEVPCHRISAGNASASA [HC2384] | -0.484 (inactive) | 0.399 (inactive) | 0.761 (inactive)
11 | CASLGRAKRAAGNASASA [FS-1569] | 5.19 (active) | 5.19 (active) | 3.67 (active)
12 | CAKHQRAKRAAGNASASA [FS-1130] | 5.65 (active) | 4.42 (active) | 4.22 (active)
13 | CASWGRVWRAAGNASASA [FS-1420] | 0.424 (inactive) | -1.01 (inactive) | 0.706 (inactive)
14 | CARDQRSVLAAGNASASA [FS-2206] | -0.0379 (inactive) | -0.365 (inactive) | 2.37
15 | CASLLSPRPIAGNASASA [HC736] | 0.821 (inactive) | -0.642 (inactive) | -0.193 (inactive)
16 | CAAVRTKLKLAGNASASA [HC1635] | -0.516 (inactive) | 0.293 (inactive) | 1.05
17 | CARRKRNVNTAGNASASA [FS-2068] | 9.71 (active) | 10.9 (active) | 8.02 (active)
18 | CARRKRKNKTAGNASASA [FS-1968] | 0.116 (inactive) | -2.04 (inactive) | -0.0117 (inactive)
19 | CARKKRNVNFAGNASASA [FS-3158] | 10.3 (active) | 10.5 (active) | 8.52 (active)
20 | CARKKRIFNLAGNASASA [FS-2693] | 0.592 (inactive) | 0.839 (inactive) | 0.689 (inactive)
21 | CARRKKQVGTAGNASASA [FS-2450] | -0.127 (inactive) | 1.03 | 0.188 (inactive)
22 | CAMEECSQYLAGNASASA [HC1749] | 0.871 (inactive) | 2.54 | 0.195 (inactive)
23 | CAPVVVGTTDAGNASASA [HC417] | -0.513 (inactive) | 0.318 (inactive) | -0.373 (inactive)
24 | CAEVVTSVWVAGNASASA [HC2210] | -1.35 (inactive) | -0.635 (inactive) | 0.276 (inactive)
25 | CARPRRDCVAAGNASASA [FS-2440] | 5.46 (active) | 5.89 (active) | 6.25 (active)
26 | CARPRRDSAGAGNASASA [FS-2500] | 0.906 (inactive) | -0.366 (inactive) | 0.714 (inactive)
27 | CARPRRLLQAAGNASASA [FS-2165] | -1.03 (inactive) | -0.941 (inactive) | -0.713 (inactive)

Row | Sequence | furin cleavage Z-score (7.5 min) | furin cleavage Z-score (15 min) | furin cleavage Z-score (30 min)
28 | CARPRRDAAEAGNASASA [FS-2741] | 8.33 (active) | 11 (active) | 8.31 (active)
29 | CARPRRDAEPAGNASASA [FS-1762] | 10.8 (active) | 12.9 (active) | 9.93 (active)
30 | CATKPCSGSWAGNASASA [HC1854] | -0.725 (inactive) | -0.656 (inactive) | -1.12 (inactive)
31 | CAEVTTPCSGAGNASASA [HC1970] | 0.193 (inactive) | -0.206 (inactive) | -0.0766 (inactive)
32 | CARRRRGAPEAGNASASA [FS-2297] | 6.8 (active) | 6.5 (active) | 6.23 (active)
33 | CARARREALRAGNASASA [FS-2326] | 7.37 (active) | 9.91 (active) | 7.3 (active)
34 | CARRRRGALRAGNASASA [FS-2787] | 3.24 | 5.07 (active) | 6.59 (active)
35 | CARRRRVVPEAGNASASA [FS-2082] | 1.92 | 5.11 (active) | 6.08 (active)
36 | CAVDVVCCSMAGNASASA [HC2110] | -1.67 (inactive) | -0.512 (inactive) | -0.588 (inactive)
37 | CAWRNRKKKTAGNASASA [FS-575] | -0.592 (inactive) | -0.739 (inactive) | -1.25 (inactive)
38 | CAGLVPRGSGAGNASASA [TR8] | -1.24 (inactive) | -1.44 (inactive) | -1.84 (inactive)
39 | CAMEECSFHLAGNASASA [HC1727] | 2.23 | -1.03 (inactive) | 1.18
40 | CASYSWTGALAGNASASA [HC1372] | -0.915 (inactive) | -0.282 (inactive) | 0.0526 (inactive)
41 | CASGENLPYLAGNASASA [HC950] | -0.962 (inactive) | 0.134 (inactive) | -0.522 (inactive)
42 | CAVGGVYLLPAGNASASA [HC176] | 1.19 | 0.0945 (inactive) | 0.538 (inactive)
43 | CAEPDVAVLTAGNASASA [HC1243] | 0.073 (inactive) | 0.723 (inactive) | -1.2 (inactive)
44 | CAKKRTVVLTAGNASASA [HC1325] | -0.725 (inactive) | -0.173 (inactive) | 0.000165 (inactive)
45 | CARKRRNLETAGNASASA [FS-2700] | 7.71 (active) | 8.41 (active) | 8.69 (active)
46 | CARPRRILNTAGNASASA [FS-2441] | -2.76 (inactive) | 0.234 (inactive) | 0.846 (inactive)
47 | CASFRRAFLIAGNASASA [FS-2322] | -1.89 (inactive) | -0.15 (inactive) | -1.34 (inactive)
48 | CARKRRANSLAGNASASA [FS-3194] | 6.54 (active) | 9.21 (active) | 5.81 (active)
49 | CARKRRALLIAGNASASA [FS-3258] | 5.47 (active) | 5.56 (active) | 8.18 (active)
50 | CARKRRAVLTAGNASASA [FS-2971] | 8.83 (active) | 12.7 (active) | 10.3 (active)
51 | CARQQRDEETAGNASASA [FS-2401] | -0.691 (inactive) | -0.187 (inactive) | -3.21 (inactive)
52 | CAINALSNSLAGNASASA [HC1382] | -0.629 (inactive) | -0.0116 (inactive) | 0.458 (inactive)
53 | CARKFRSGLIAGNASASA [FS-2152] | -0.364 (inactive) | 0.099 (inactive) | -0.282 (inactive)
